# Measurements: PubChem BioAssay (EPA / NIEHS)
# Activity calls are given as the source filed them. The calls were made as follows: active = hit-call score of the fitted dose curve at least 0.9, where 1 is the maximum; inactive = score below 0.9.
# Read-out: Interleukin-8 (IL8), CXCL8 (gene 3576)
# Experiment: BSK_3C_IL8: BioMAP Diversity Plus: 3C Assay for Interleukin-8 (IL8) Biomarker Activity (AID 2283020)
# Conditions: primary human endothelial cells (HUVEC); actives raise or lower the signal
# Protocol: BSK_3C is a cell-based, multiplexed-readout assay that uses umbilical vein endothelium, a human vascular primary cell, with measurements taken at 24 hours after chemical dosing in a 96-well plate.BSK_3C_IL8 is an assay component measured in the BSK_3C assay. It measures IL-8 antibody related to regulation of gene expression using ELISA technology.Data from the assay component BSK_3C_IL8 was analyzed into 1 assay endpoint. This assay endpoint, BSK_3C_IL8, was analyzed with bidirectional fitting relative to DMSO as the negative control and baseline of activity. Using a type of binding reporter, gain or loss-of-signal activity can be used to understand changes in the signaling as they relate to the gene CXCL8. Furthermore, this assay endpoint can be referred to as a primary readout, because this assay has produced multiple assay endpoints where this one serves a signaling function. To generalize the intended target to other relatable targets, this assay endpoint is annotated to the cytokine intended target family, where the subfamily is interleukins.
# The levels of cell surface (or secreted, indicated by the prefix "s") biomarker endpoints were measured by ELISA. Overt cytotoxicity to cells in confluent adherent cultures (all systems other than the BT system) was assessed by measuring total protein levels using sulforhodamine B (SRB) staining in parallel cultures at the time of biomarker measurements, indicated as SRB endpoints. For proliferation assays for adherent cell types, individual cell types are cultured at sub-confluence and relative cell numbers quantified by SRB staining at time points optimized for each system (48 h: 3C and CASM3C systems; 72 h: BT and HDF3CGF systems; 96 h: SAg system). SRB was performed by staining cells with 0.1% SRB after fixation with 10% TCA and reading wells at 560 nm.Viability and proliferation of PBMC (T cells) was quantified by Alamar Blue reduction for the SAg and BT systems. For PBMC viability (referred to as PBMC Cytotoxicity within the assay endpoint names), cells were plated (75,000/well in a 96-well plate) and then chemical samples added for 1 h before addition of activators, SEB and TSST-1 (20 ng/mL final concentration each). Cells were incubated for 90 h. Then, Alamar Blue (20 uL/well) (Invitrogen, Cat DAL1100) was added for 6 h, and the plates were read with a fluorescence microplate reader at 546/580 nm (excitation/emission). For PBMC proliferation, cells were plated and activated as above but incubated for only 16 h prior to addition of Alamar Blue. Plates were read after 6 h.
SMILES,outcome,AC50
COS(C)(=O)=O,inactive,
NC(N)=O,inactive,
COc1cc(C(C)C)c2c(c1)S(=O)(=O)N(COc1cc(=O)n3cccc(OCCN4CCCCC4)c3n1)C2=O,inactive,
CCCCCCCC1CCC(=O)O1 (stereo not given),inactive,
Cn1c(=O)c2[nH]cnc2n(C)c1=O,inactive,
c1ccc2c(c1)-c1cccc3c1c-2cc1ccccc13,inactive,
CCCCN1C(=O)[C@@H]([C@H](O)C2CCCCC2)NC(=O)C12CCN(Cc1ccc(Oc3ccc(C(=O)O)cc3)cc1)CC2,inactive,
Nc1ccn([C@@H]2O[C@H](CO)[C@@H](O)[C@@H]2O)c(=O)n1,inactive,
CNC(C)=O,inactive,
O=S1(=O)CCCO1,inactive,
CC(C)CC(C)O (stereo not given),inactive,
O=C(O)c1ccc2c(c1)nc(C(=O)NC1CCN(C3CC3)CC1)n2Cc1cc(-c2ccc(Cl)s2)on1,inactive,
FC(F)(F)COC(OCC(F)(F)F)OCC(F)(F)F,inactive,
O=C(O)[C@H](O)[C@@H](O)C(=O)O,inactive,
COCc1nnc(-c2ccc[n+]([O-])c2)n1-c1c(Cl)c(Cl)cc2[nH]c(=O)c(=O)[nH]c12,inactive,
O=C1CN(N=Cc2ccc([N+](=O)[O-])o2)C(=O)N1,inactive,
NC(=O)NN=Cc1ccc([N+](=O)[O-])o1,inactive,
NNC(=O)c1ccncc1,inactive,
NC(=O)N1c2ccccc2C=Cc2ccccc21,inactive,
c1ccc2ncccc2c1,inactive,

SMILES,outcome,AC50
CC1(C)C(=O)N(Cl)C(=O)N1Cl,inactive,
OCc1c[nH]c2ccccc12,inactive,
CCN(CC)C(=S)SSC(=S)N(CC)CC,,31.2 µM (active)
CCn1nc(C)c2c1C(=O)NCC(c1ccc(O)cc1)=N2,inactive,
O=C(O)c1cccc(C[C@@H]2COc3ccc(OCc4nc5cc(F)ccc5s4)cc3[C@@H]2O)c1,inactive,
Cc1ccc(S(=O)(=O)NC(=O)NN2CCCCCC2)cc1,inactive,
O=C(NO)C1(NS(=O)(=O)c2ccc(Oc3ccc(F)cc3)cc2)CCOCC1,inactive,
CC[C@H](C)C(=O)O[C@H]1C[C@H](O)C=C2C=C[C@H](C)[C@H](CC[C@@H](O)C[C@@H](O)CC(=O)O)[C@H]21,inactive,
O=C(Cl)C(F)(F)C(F)(F)C(F)(F)C(=O)Cl,inactive,
CCCc1ccccc1,inactive,
CCOC(N)=O,inactive,
FC(F)C(F)(F)COCC1CO1 (stereo not given),inactive,
C=CN1CCCC1=O,inactive,
Cc1cccc(O)c1C,inactive,
OC[C@H]1O[C@@H]2O[C@H]3[C@H](O)[C@@H](O)[C@@H](O[C@H]4[C@H](O)[C@@H](O)[C@@H](O[C@H]5[C@H](O)[C@@H](O)[C@@H](O[C@H]6[C@H](O)[C@@H](O)[C@@H](O[C@H]7[C@H](O)[C@@H](O)[C@@H](O[C@H]1[C@H](O)[C@H]2O)O[C@@H]7CO)O[C@@H]6CO)O[C@@H]5CO)O[C@@H]4CO)O[C@@H]3CO,inactive,
CCCCCOC(C)=O,inactive,
O=C(O)c1cccc(C(=O)O)c1,inactive,
CCCCCCCCN(C)C,inactive,
C[C@@H](Oc1ccc(CNC(=O)c2cccnc2Oc2ccc3c(c2)OCO3)c(F)c1)C(=O)O,inactive,
c1ccc2cc3ccccc3cc2c1,inactive,
